# Measured values from the supplement of paper PMC6522484.
# ± gives the standard deviation of the averaged measurements.
# How the values were obtained:
# DLD1 [1] = experiment: cell viability (CellTiter-Glo) relative to plate median (fraction of plate median); higher = more viable cells; settings: 5 µM; treatment time 24 h; reporter: 7TFP
# Outline: (§1)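 Normalisation used webcellHTS2 in additive mode without log transformation, scaling each well's luminescence to the plate median. The luminescence was firefly luciferase or CellTiterGlo, read on a Tecan F500 from parallel plates of colorectal cancer cells stably transduced with lentiviral TCF/Wnt firefly luciferase reporters. Those cells had been given library compounds at a final 5 µM for 24 h, and two independent replicates were averaged.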
# HCT116 = experiment: as above; settings: 5 µM; treatment time 24 h; reporter: TCF4/Wnt
# Outline: as §1
# SW480 [2] = experiment: as above; settings: 5 µM; treatment time 24 h; reporter: 7TFP
# Outline: as §1
# DLD1 [3] = experiment: TCF/Wnt firefly luciferase reporter signal relative to plate median (fraction of plate median); higher = higher Wnt reporter signal; settings: 5 µM; treatment time 24 h; reporter: 7TFP
# Outline: as §1
# SW480 [4] = experiment: as above; settings: 5 µM; treatment time 24 h; reporter: 7TFP
# Outline: as §1
SMILES,cell viability (DLD1 [1]),cell viability (HCT116),cell viability (SW480 [2]),TCF/Wnt firefly luciferase reporter signal (DLD1 [3]),TCF/Wnt firefly luciferase reporter signal (SW480 [4])
C[n+]1c2cc(N)ccc2cc2ccc(N)cc21,1.05 ± 0.014,0.951 ± 0.084,1.08 ± 0.042,1.4 ± 0.27,1.01 ± 0.08
COc1ccc2c(c1)OC/C(=C/c1ccc(O)c(O)c1)C2=O,0.99 ± 0.043,1.01 ± 0.021,0.986 ± 0.035,0.944 ± 0.033,1.09 ± 0.078
O=C(Cc1ccccc1)NO,1.03 ± 0.028,0.878 ± 0.13,1 ± 0.027,0.789 ± 0.064,0.869 ± 0.014
CCn1cc(C(=O)O)c(=O)c2cnc(N3CCCC3)nc21,0.983 ± 0.025,1 ± 0.029,0.955 ± 0.02,0.856 ± 0.055,0.978 ± 0.046
CC1=CC(=O)C(C(C)C)=CC1=O,1.04 ± 0.057,1.03 ± 0.054,1.05 ± 0.014,1.09 ± 0.11,1.1 ± 0.064
C[C@]12CCC3c4ccc(OC(=O)c5ccccc5)cc4CCC3C1CCC2=O (stereo not given in full),1.05 ± 0.05,1.01 ± 0.021,0.991 ± 0.011,0.978 ± 0.045,0.989 ± 0.058
CCOC(=O)[C@H](CCc1ccccc1)N[C@@H](C)C(=O)N1CCC[C@H]1C(=O)O,0.971 ± 0.018,1.11 ± 0.085,1 ± 0.029,1.04 ± 0.035,0.994 ± 0.023
CCc1ccc2c(O)c3c(cc2c1C(=O)OC)C(=O)c1c(O)ccc(O)c1C3=O,1.04 ± 0.093,1.06 ± 0.099,1.14 ± 0.13,1.04 ± 0.15,0.967 ± 0.029
Cc1c(OCC(F)(F)F)ccnc1C[S+]([O-])c1nc2ccccc2[nH]1 (stereo not given),1.07 ± 0.14,1.02 ± 0.061,0.932 ± 0.0014,1.09 ± 0.021,0.959 ± 0.011
CN1[C@@H](CC(=O)c2ccccc2)CCC[C@H]1C[C@H](O)c1ccccc1,1.1 ± 0.13,0.987 ± 0.061,1.05 ± 0.021,0.998 ± 0.032,1.04 ± 0.098
CN(C)CCC(c1ccccc1)c1ccccn1 (stereo not given),0.973 ± 0.039,1 ± 0.18,0.963 ± 0.032,1.16 ± 0.035,1.055 ± 0.0071
CN(C(=O)C(Cl)Cl)c1ccc(OC(=O)c2ccco2)cc1,0.95 ± 0.0014,0.879 ± 0.2,1.03 ± 0.021,0.833 ± 0.14,0.934 ± 0.043
COC(=O)C[C@H]1C(C)(C)[C@@H](OC(C)=O)[C@@H]2CC3=C4CC(=O)O[C@@H](c5ccoc5)[C@]4(C)CC[C@@H]3[C@@]1(C)C2=O,0.9945 ± 0.0078,1.045 ± 0.0071,0.963 ± 0.018,0.993 ± 0.067,0.95 ± 0.041
COc1ccc2c(c1)OCC(Cc1ccc(O)c(OC)c1)C2=O (stereo not given),0.99 ± 0.014,1.04 ± 0.07,0.915 ± 0.049,0.887 ± 0.066,0.971 ± 0.084
COc1c2c(c(O)c3c4c(c(C)cc13)[C@@H]1O[C@@]3(C(OC)OC)O[C@@H]1[C@@](O[C@H]1CC(O)[C@@](O)(C(C)=O)C(C)O1)(O4)[C@@]3(O)Cn1cnc3nc(N)[nH]c(=O)c31)C(=O)C(O)CC2O[C@H]1CC(C)(O)[C@H](OC(C)=O)C(C)O1 (stereo not given in full) [Gutingimycin],0.932 ± 0.022,0.966 ± 0.0057,0.946 ± 0.059,0.87 ± 0.14,0.898 ± 0.07
CC(C)[C@@H]1CC[C@@H](C)CC1=O,1.01 ± 0.033,1.16 ± 0.11,1.04 ± 0.028,0.906 ± 0.087,0.904 ± 0.037
NC[C@H](O)c1ccc(O)c(O)c1,1.02 ± 0.035,0.95 ± 0.071,1.005 ± 0.0071,0.962 ± 0.069,0.9835 ± 0.0078
O=C(CNC(=O)c1ccc(Cl)cc1)NO,0.978 ± 0.025,1 ± 0.041,0.931 ± 0.026,1.03 ± 0.048,1.13 ± 0.028

SMILES,cell viability (DLD1 [1]),cell viability (HCT116),cell viability (SW480 [2]),TCF/Wnt firefly luciferase reporter signal (DLD1 [3]),TCF/Wnt firefly luciferase reporter signal (SW480 [4])
C=CCSCC(N)C(=O)O (stereo not given),1.015 ± 0.0071,0.976 ± 0.15,1.01 ± 0.05,0.923 ± 0.027,0.923 ± 0.02
COc1ccc(C(=O)O)c(O)c1OC,0.991 ± 0.055,0.977 ± 0.12,0.9195 ± 0.00071,0.803 ± 0.069,0.905 ± 0.19
CC1(C)CC2C1CCC1(C)OC1CCC2(C)O (stereo not given),0.995 ± 0.036,1 ± 0.067,0.975 ± 0.0071,1.07 ± 0.078,1 ± 0.065
CCOC(=O)CCCCCCCCCCCCC1C=CCC1 (stereo not given),0.9375 ± 0.005,0.949 ± 0.07,0.965 ± 0.05,0.869 ± 0.034,0.873 ± 0.073
COC(=O)C[C@H]1C(C)(C)C(=O)[C@@H]2CC3=C(CC[C@]4(C)C3=CC(=O)O[C@H]4c3ccoc3)[C@@]1(C)C2=O,0.96 ± 0.032,0.979 ± 0.058,0.944 ± 0.018,0.782 ± 0.35,0.954 ± 0.029
CC(C)[N+]1(C)[C@@H]2CC[C@H]1C[C@@H](OC(=O)C(CO)c1ccccc1)C2 (stereo not given in full),1.02 ± 0.13,0.989 ± 0.16,0.953 ± 0.065,1 ± 0.013,0.935 ± 0.076
"C[C@@H]1CC(=O)c2c(ccc3c2C(=O)c2cccc(O)c2C3=O)C1 [Ochromycinone (Isoform A, compound ID 7490)]",1.06 ± 0.078,1.005 ± 0.0071,1.02 ± 0.072,1 ± 0.023,0.997 ± 0.32
Cc1cc(OC(=O)c2c(C)cc(O)cc2O)cc(O)c1C(=O)O,1.08 ± 0.099,1.03 ± 0.035,1.1 ± 0.071,1.03 ± 0.18,1.06 ± 0.05
COc1ccc2c(=O)ccoc2c1,0.979 ± 0.059,0.933 ± 0.11,0.942 ± 0.0071,1.03 ± 0.021,1.05 ± 0.1
COc1c(-c2coc3cc4c(cc3c2=O)CC(OC(C)=O)C(C)(C)O4)ccc2c1C=CC(C)(C)O2 (stereo not given),0.961 ± 0.0085,0.887 ± 0.077,1.01 ± 0.045,1.01 ± 0.32,1.1 ± 0.16
CC(=O)C1=C(O)C=C2Oc3c(C(C)=O)c(O)c(C)c(O)c3C2(C)C1=O (stereo in doubt),0.995 ± 0.035,1.04 ± 0.028,0.968 ± 0.018,1.2 ± 0.13,0.973 ± 0.052
C=CCSCC=C,0.9785 ± 0.0078,0.967 ± 0.047,0.98 ± 0.029,0.959 ± 0.015,0.95 ± 0.05
Cc1cc(C)cc(OCC2CNC(=O)O2)c1 (stereo not given),0.964 ± 0.013,1.07 ± 0.1,0.975 ± 0.05,1.02,0.957 ± 0.039
COc1cccc2c1CCC1=CC(=O)CC[C@@]12C,1.09 ± 0.099,1.004 ± 0.0085,1.03 ± 0.021,0.944 ± 0.073,0.967 ± 0.1
CN(C)[C@@H]1C(O)=C(C(=O)NCN2CCCC2)C(=O)[C@@]2(O)C(O)=C3C(=O)c4c(O)cccc4[C@@](C)(O)[C@H]3C[C@@H]12,1.08 ± 0.13,1.06,1.02 ± 0.014,0.858 ± 0.067,1.04
CCCCCC(=O)O[C@]1(C(C)=O)CC[C@H]2[C@@H]3CCC4=CC(=O)CC[C@]4(C)[C@H]3CC[C@@]21C,0.993 ± 0.0099,1.04 ± 0.057,0.972 ± 0.018,0.979 ± 0.087,1.04 ± 0.021
CO[C@@H]1[C@H](O)[C@@H](C)O[C@@H](OC[C@H]2[C@@H]3O[C@H]3/C=C/C(=O)[C@@](C)(O)C[C@H](C)[C@H](O[C@@H]3O[C@H](C)C[C@H](OC)[C@H]3O)[C@@H](C)/C=C/C(=O)O[C@@H]2C)[C@@H]1OC [Chalcomycin],1.04 ± 0.083,1.1 ± 0.071,1.01 ± 0.048,0.869 ± 0.094,0.965 ± 0.034
